Screens as filed in PubChem BioAssay.
PAFAH1B2 inh – inhibitors of human PAFAH1B2. P68402. recombinant PAFAH1B2, FP-rhodamine activity probe, fluorescence polarization. inhibition, % at 3.39 µM. actives 1.2% (n = 340,000). AID 492953;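 active = inhibition above the mean of all tested compounds plus 3 SD, cut at about 24% in these data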;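 note: 0% = enzyme with DMSO and 100% = wells lacking PAFAH1B2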
Target sequence (P68402 whole entry, looked up): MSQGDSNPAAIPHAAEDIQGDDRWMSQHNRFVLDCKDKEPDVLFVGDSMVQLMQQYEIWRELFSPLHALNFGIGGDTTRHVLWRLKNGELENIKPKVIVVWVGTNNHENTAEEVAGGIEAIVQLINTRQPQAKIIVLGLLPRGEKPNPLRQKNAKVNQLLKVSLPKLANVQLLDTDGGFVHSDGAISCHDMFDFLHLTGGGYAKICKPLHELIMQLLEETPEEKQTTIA
PAFAH2 inh – PAFAH2 (human) inhibition. Q99487. recombinant PAFAH2, FP-rhodamine activity probe, fluorescence polarization. inhibition, % at 3.39 µM. actives 0.99% (n = 340,000);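 active = inhibition above the mean over all tested compounds plus 3 SD, cut at about 30% in these data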;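 note: inhibitors block probe labeling of enzyme so polarization drops; 0% = enzyme with DMSO and 100% = wells lacking PAFAH2 protein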
EBNA-1 inhibitor – blocks EBNA-1 binding to DNA. actives 0.34% (n = 300,000). EBNA-1 DNA binding, fluorescence polarization. inhibition, % at 14.8 µM; in the data active = inhibition above about 28%
rCAG binder – molecules binding r(CAG) RNA repeats. inhibition, % at 3 µM. AID 651821. r(CAG) RNA repeat, TO-PRO-1 dye displacement fluorescence. actives 1.3% (n = 370,000);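 active = inhibition above the plate cutoff, the mean of all test compounds on that plate plus 3 SD, cut at about 35% in these data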;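 note: 0% = DMSO alone and 100% = 100 µM mitoxantrone as full dye displacement; higher means more dye released from RNA so lower well fluorescence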
ZTA DNA inh – blocks Epstein-Barr virus ZTA, an EBNA-1 counter-screen | inhibition, % at 11 µM | actives 0.15% (n = 320,000) | P03206 | ZTA-DNA binding, fluorescence polarization | AID 2234; in the data active = inhibition above about 33%
Target sequence (P03206 whole entry, looked up): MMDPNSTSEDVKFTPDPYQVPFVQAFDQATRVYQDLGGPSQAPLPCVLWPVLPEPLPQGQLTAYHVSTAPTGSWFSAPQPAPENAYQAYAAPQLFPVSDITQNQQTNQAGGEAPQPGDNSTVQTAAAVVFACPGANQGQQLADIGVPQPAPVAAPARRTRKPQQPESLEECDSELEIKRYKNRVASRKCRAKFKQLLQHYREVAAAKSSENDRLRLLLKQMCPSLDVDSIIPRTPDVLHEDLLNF
PAFAH1B3 inh – blocks human PAF acetylhydrolase 1B catalytic subunit 3 | Q15102 | recombinant PAFAH1B3, FP-rhodamine probe, fluorescence polarization | inhibition, % at 3.39 µM | actives 0.28% (n = 340,000) | AID 492972;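 active = inhibition above the screen-wide average of all tested compounds plus 3 SD, cut at about 25% in these data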;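 note: 0% = enzyme with DMSO only and 100% = wells lacking PAFAH1B3 protein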
Target sequence (Q15102 whole entry, looked up): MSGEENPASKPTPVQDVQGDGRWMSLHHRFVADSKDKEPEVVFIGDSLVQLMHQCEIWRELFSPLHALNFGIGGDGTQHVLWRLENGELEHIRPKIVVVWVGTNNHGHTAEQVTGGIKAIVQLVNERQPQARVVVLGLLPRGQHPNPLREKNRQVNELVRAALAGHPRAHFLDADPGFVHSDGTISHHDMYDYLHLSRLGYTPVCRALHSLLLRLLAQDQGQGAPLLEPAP
rCAG bind conf – r(CAG) RNA repeat binding, confirmation; shares compounds with rCAG binder; TO-PRO-1 dye displacement fluorescence; inhibition, % at 3 µM; actives 70% (n = 4,300); AID 652065;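 active = inhibition above a per-plate cutoff, the mean inhibition of sample wells plus 3 SD, cut at about 35% in these data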;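 note: loss of TO-PRO-1 fluorescence as compound displaces dye from 1x1 AA loop RNA; 0% = DMSO only wells and 100% = 100 µM mitoxantrone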
dCAG dye counter – counter-screen for rCAG RNA binders: DNA CAG dye complex inhibitors. shares compounds with rCAG binder. d(CAG) DNA oligo TO-PRO-1 dye displacement, fluorescence. inhibition, % at 3 µM. actives 94% (n = 4,300). AID 652068;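 active = inhibition above its plate's cutoff, the mean test-well inhibition plus 3 SD, cut at about 4.8% in these data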;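 note: 0% = DNA dye mix with DMSO and 100% = 100 µM mitoxantrone; hits displace the dye from DNA and so lower well fluorescence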
DNA CAG DR – disrupts DNA CAG TO-PRO-1 complex in dose response; shares compounds with rCAG binder; DNA CAG/GTC duplex TO-PRO-1 dye displacement fluorescence; IC50, µM; actives 20% (n = 250); AID 686960; in the data active = IC50 below about 10 µM
Numbers without * were called inactive; i = inactive; nt = not tested or not shown. Compounds with a hit are over-represented: about 2.9% of the library has one in this group of screens.

SMILES | PAFAH1B2 inh | PAFAH2 inh | EBNA-1 inhibitor | rCAG binder | ZTA DNA inh | PAFAH1B3 inh | rCAG bind conf | dCAG dye counter | others
Cc1cnc(C(=O)OCC(=O)Nc2ccc(Cl)cn2)cn1 | 1 | 7 | -7 | 3 | -4 | -1 | nt | nt
COc1ccc(NC(=O)CN(C)C(=O)c2ccccc2SCC(=O)N2CCCC2)cc1 | -1 | 3 | 0 | -4 | -2 | 5 | nt | nt
Nc1nc(SCc2nnc(SCC(=O)O)n2-c2ccccc2)nc2sc3c(c12)CCCC3 | 4 | 6 | 2 | 61* | 3 | -2 | 69* | 23* | DNA CAG DR=>30
COc1ccc(C=C2SC(=S)N(CCCC(=O)Nc3ccc(C(=O)O)c(O)c3)C2=O)cc1OC | nt | nt | nt | 80* | nt | nt | 75* | 41*
CCc1cc(=O)oc2cc(C)cc(OCC(=O)N[C@@H](CSCc3ccccc3)C(=O)O)c12 | -1 | 16 | -3 | 47* | 7 | 9 | 40* | 8.3*
COC(=O)Cn1c(=O)c2c(n(Cc3ccccc3)c1=O)N/C(=C/c1ccc(OC)cc1)C2=O | 2 | 24 | -9 | 75* | -19 | 4 | 79* | 34* | DNA CAG DR=4*
CCc1nnc(NC(=O)CSc2ncnc3scc(-c4ccc(C)cc4)c23)s1 | 4 | 3 | 7 | 2 | -4 | 4 | nt | nt
CCN(CC)c1ccc(S(=O)(=O)Nc2cc(Cl)ccc2Cl)cc1NC(=S)NC(=O)C1CCCC1 | -4 | 6 | 13 | 65* | -2 | -2 | 71* | 35*
CN(C)S(=O)(=O)c1ccc(S(=O)(=O)Nc2ccc3c(c2)oc2ccccc23)cc1 | 1 | 18 | 5 | 49* | 0 | 7 | 57* | 19*
CC(=O)Oc1cc(C)c(Cl)c2c(OC(C)=O)cc(C(C)=O)c(O)c12 | nt | nt | nt | 40* | nt | nt | 21 | 6.8*
NCc1csc(NC(=O)Nc2cccc(Cl)c2)n1 | nt | nt | nt | 35* | nt | nt | 10 | 8.4*
CCCC(NC(=O)CCc1c(C)c2cc3c(-c4ccccc4)coc3cc2oc1=O)C(=O)O (stereo not drawn) | 9 | 12 | 3 | 36* | 9 | 0 | 41* | 11*
N#CCC[C@H]1CC[C@]2(CCCN(C(=O)c3ccco3)C2)O1 | nt | nt | nt | 2 | nt | nt | nt | nt
O=C(NCC1CCCO1)c1onc(CSc2cccc3ccccc23)c1C(=O)O (stereo not drawn) | 18 | 0 | -12 | 42* | 0 | 7 | 40* | 6.2*
COc1ccc(S(=O)(=O)CC(=O)c2cc3cc(Br)ccc3oc2=O)cc1 | 18 | 17 | 6 | 51* | -4 | 8 | 48* | 23*
COc1ccccc1CCC(=O)Nc1ccc(S(=O)(=O)Nc2nccs2)cc1 | 5 | 5 | 2 | 37* | 10 | 6 | 28 | 9.2*
CC(C)C(=O)NC(NC(=S)Nc1ccc(S(N)(=O)=O)cc1)C(Cl)(Cl)Cl (stereo not drawn) | 3 | -1 | -3 | 46* | 4 | 0 | 4 | 2
Cc1ccc(N/N=C(/Sc2nnnn2-c2ccccc2)C(=O)c2ccccc2)cc1 | 27* | 0 | -2 | 68* | 8 | -3 | 53* | 21* | DNA CAG DR=i
O=C(C(=O)N1CCN(C(=O)c2cc(C(F)(F)F)cc(C(F)(F)F)c2)CC1)c1cccc(C(F)(F)F)c1 | nt | nt | nt | 0 | nt | nt | nt | nt
Cc1ccc(CNC(=O)c2ccccc2NS(C)(=O)=O)cc1 | 7 | -3 | 5 | 1 | -3 | 1 | nt | nt
Cc1c(C(c2ccccc2O)c2c(C)n(C)n(-c3ccccc3)c2=O)c(=O)n(-c2ccccc2)n1C | 4 | -5 | 4 | -5 | 4 | 12 | nt | nt
COc1ccccc1/C=C/C1=NC(=C\C=C/c2ccccc2)/C(=O)O1 | -10 | -7 | 9 | 46* | 1 | -5 | 33 | 14*
CC1C/C(=N/N2C(=O)CSC2=S)CC(C)(C)C1 (stereo not drawn) | 19 | 6 | -13 | 6 | 10 | 7 | nt | nt
O=C(CSc1ccc([N+](=O)[O-])cc1)Nc1cccc(S(=O)(=O)Nc2ccccc2F)c1 | 47* | 10 | -4 | 50* | 1 | -4 | 37* | 13*
CC1(C)CC(=O)C2=C(C1)c1c(ccc3ccccc13)NC2c1cc([N+](=O)[O-])cc([N+](=O)[O-])c1O (stereo not drawn) | 29* | 35* | 8 | 93* | 5 | 20 | 89* | 64*
SMILES | PAFAH1B2 inh | PAFAH2 inh | EBNA-1 inhibitor | rCAG binder | ZTA DNA inh | PAFAH1B3 inh | rCAG bind conf | dCAG dye counter | others
COC(=O)C1CN(Cc2cn(Cc3ccc(Cl)cc3)nn2)CCS(=O)(=O)N1Cc1ccc(F)cc1 (stereo not drawn) | nt | nt | nt | 1 | nt | nt | nt | nt
COC(=O)C1=C(C)N(Cc2ccc(C(F)(F)F)cc2)C(=NCc2ccc(C(F)(F)F)cc2)NC1c1ccc(F)cc1 (stereo not drawn) | nt | nt | nt | 5 | nt | nt | nt | nt
COc1ccc(S(=O)(=O)N2CCOCC2)cc1NC(=O)CN1CCCCCC1 | -2 | 4 | 0 | -7 | -3 | 3 | nt | nt
CC(CCc1ccccc1)NC(=O)COC(=O)c1ccccc1Br (stereo not drawn) | 10 | 27 | 3 | -2 | -7 | 9 | nt | nt
O=C(CCc1ccccc1)N[C@H]1[C@H](OCc2ccccc2)CCC[C@@]12C(=O)N(Cc1ccccc1)c1ccc(-c3cnccn3)cc12 | nt | nt | nt | 10 | nt | nt | nt | nt
COc1cccc(CNC(=O)c2c[nH]n3c(=O)c(Cl)c(C)nc23)c1 | 5 | 14 | 7 | 61* | 1 | 4 | 35* | 8.0*
CCNC(=O)C[C@H]1CC[C@H]2[C@@H](COc3ccc(NC(=O)c4ccc5c(c4)OCO5)cc3C(=O)N2C)O1 | nt | nt | nt | 3 | nt | nt | nt | nt
CC(=O)N1CCc2cc(S(=O)(=O)NCCC(=O)N(C)C3CCCCC3)ccc21 | nt | nt | nt | 0 | nt | nt | nt | nt
CC1C=CC=CCCC=CC=CC=CC=CC(OC2O[C@H](C)[C@@H](O)[C@H](N)[C@@H]2O)CC(O)C(C(=O)O)C(O)CC(=O)CC(O)C(O)CCC(O)CC(O)CC(O)CC(=O)OC(C)C(C)C1O (stereo partly drawn) | nt | nt | nt | 31 | nt | nt | nt | nt
CNC(=S)N/N=C/c1cc(Br)cc(Br)c1O | 13 | 28 | -12 | 10 | 2 | 14 | nt | nt
Cc1nc(SCC(=O)c2ccccc2)[nH]c(=O)c1Oc1ccc(Cl)cc1 | 20 | 7 | -5 | 41* | -12 | 11 | 35* | 8.5*
O=C1CSc2ccc(C(=O)N3CCCC(C(=O)N4CCOCC4)C3)cc2N1 (stereo not drawn) | nt | nt | nt | 2 | nt | nt | nt | nt
